Test results reported in PubChem BioAssay (EPA / NIEHS).
Active and inactive are the calls of the source. The calls were made as follows: active = hit-call score of the fitted dose curve at least 0.9, where 1 is the maximum; inactive = score below 0.9.

Read-out: Interleukin-8 (IL8), CXCL8 (gene 3576)
Experiment: BSK_SAg_IL8: BioMAP Diversity Plus: SAg Assay for Interleukin-8 (IL8) Biomarker Activity (AID 2283094)
Settings: primary human HUVEC with PBMC; actives raise or lower the signal
Procedure: BSK_SAg is a cell-based, multiplexed-readout assay that uses umbilical vein endothelium and peripheral blood mononuclear cells, a human vascular primary cell co-culture, with measurements taken at 24 hours after chemical dosing in a 96-well plate.BSK_SAg_IL8 is an assay component measured in the BSK_SAg assay. It measures IL-8 antibody related to regulation of gene expression using ELISA technology.Data from the assay component BSK_SAg_IL8 was analyzed into 1 assay endpoint. This assay endpoint, BSK_SAg_IL8, was analyzed with bidirectional fitting relative to DMSO as the negative control and baseline of activity. Using a type of binding reporter, gain or loss-of-signal activity can be used to understand changes in the signaling as they relate to the gene CXCL8. Furthermore, this assay endpoint can be referred to as a primary readout, because this assay has produced multiple assay endpoints where this one serves a signaling function. To generalize the intended target to other relatable targets, this assay endpoint is annotated to the cytokine intended target family, where the subfamily is interleukins.
The levels of cell surface (or secreted, indicated by the prefix "s") biomarker endpoints were measured by ELISA. Overt cytotoxicity to cells in confluent adherent cultures (all systems other than the BT system) was assessed by measuring total protein levels using sulforhodamine B (SRB) staining in parallel cultures at the time of biomarker measurements, indicated as SRB endpoints. For proliferation assays for adherent cell types, individual cell types are cultured at sub-confluence and relative cell numbers quantified by SRB staining at time points optimized for each system (48 h: 3C and CASM3C systems; 72 h: BT and HDF3CGF systems; 96 h: SAg system). SRB was performed by staining cells with 0.1% SRB after fixation with 10% TCA and reading wells at 560 nm.Viability and proliferation of PBMC (T cells) was quantified by Alamar Blue reduction for the SAg and BT systems. For PBMC viability (referred to as PBMC Cytotoxicity within the assay endpoint names), cells were plated (75,000/well in a 96-well plate) and then chemical samples added for 1 h before addition of activators, SEB and TSST-1 (20 ng/mL final concentration each). Cells were incubated for 90 h. Then, Alamar Blue (20 uL/well) (Invitrogen, Cat DAL1100) was added for 6 h, and the plates were read with a fluorescence microplate reader at 546/580 nm (excitation/emission). For PBMC proliferation, cells were plated and activated as above but incubated for only 16 h prior to addition of Alamar Blue. Plates were read after 6 h.

Question: With `CCNC(=O)NC(=O)C(C#N)=NOC` as the compound, how does the outcome read?
Answer: The outcome was “inactive”.

Question: With `CCSC(=O)N1CCCCCC1` as the compound, how does the outcome read?
Answer: Its outcome is “inactive”.

Question: With `C=CCOC(=O)C(C)(C)OC(=O)c1cc(-n2c(=O)cc(C(F)(F)F)n(C)c2=O)ccc1Cl` as the compound, how does the outcome read?
Answer: Its outcome is “inactive”.

Question: `CCOc1nc(F)cc2nc(S(=O)(=O)Nc3c(Cl)cccc3Cl)nn12` was tested. Which outcome did it give?
Answer: The outcome was “inactive”.

Question: Which AC50 does the source give for `Cc1c(COC(=O)[C@@H]2[C@H](/C=C(\Cl)C(F)(F)F)C2(C)C)cccc1-c1ccccc1` here?
Answer: Its AC50 is 9.35 µM (active).

Question: How did the outcome turn out when `Nc1c(Cl)c(F)nc(OCC(=O)O)c1Cl` was run?
Answer: The outcome was “inactive”.

Question: `CC(C)C1(C)N=C(c2ncccc2C(=O)O)NC1=O` (stereo not given) was tested. Which outcome did it give?
Answer: Its outcome is “inactive”.

Question: How did the outcome turn out when `CCOC(=O)C(C)OC(=O)c1cc(Oc2ccc(C(F)(F)F)cc2Cl)ccc1[N+](=O)[O-]` (stereo not given) was run?
Answer: The outcome was “inactive”.

Question: `CC1(C)CCC(=Cc2ccc(Cl)cc2)C1(O)Cn1cncn1` (stereo not given) was tested. Which outcome did it give?
Answer: The outcome was “inactive”.

Question: Which AC50 does the source give for `COP(=S)(OC)Oc1ccc([N+](=O)[O-])c(C)c1` here?
Answer: The AC50 was 29.6 µM (active).

Question: For `COCC(=O)N(c1c(C)cccc1C)C(C)C(=O)OC` (stereo not given), which outcome is on record?
Answer: Its outcome is “inactive”.

Question: `CNC(=O)N(C)c1nnc(C(C)(C)C)s1` was tested. Which outcome did it give?
Answer: The outcome was “inactive”.

Question: How did the outcome turn out when `Nc1c(Cl)c(Cl)nc(C(=O)O)c1Cl` was run?
Answer: Its outcome is “inactive”.

Question: With `CC1(C)C(C(=O)OC(C#N)c2cccc(Oc3ccccc3)c2)C1(C)C` (stereo not given) as the compound, how does the AC50 read?
Answer: Its AC50 is 26.8 µM (active).

Question: With `N#Cc1c(Cl)cccc1Cl` as the compound, how does the outcome read?
Answer: The outcome was “inactive”.

Question: Which outcome does the source give for `CCCCC(O)(Cn1cncn1)c1ccc(Cl)cc1Cl` (stereo not given) here?
Answer: The outcome was “inactive”.

Question: How did the AC50 turn out when `COC(=O)N(C(=O)N1CO[C@@]2(C(=O)OC)Cc3cc(Cl)ccc3C2=N1)c1ccc(OC(F)(F)F)cc1` was run?
Answer: Its AC50 is 5.25 µM (active).

Question: For `O=P(O)(O)CCCl`, which outcome is on record?
Answer: The outcome was “inactive”.

Question: `Clc1nc(Cl)nc(Nc2ccccc2Cl)n1` was tested. Which outcome did it give?
Answer: The outcome was “inactive”.

Question: How did the outcome turn out when `O=C(O)c1c(Cl)ccc2cc(Cl)cnc12` was run?
Answer: Its outcome is “inactive”.

Question: Which AC50 does the source give for `CCOc1cc(C(C)(C)C)ccc1C1COC(c2c(F)cccc2F)=N1` (stereo not given) here?
Answer: The AC50 was 18.6 µM (active).

Question: How did the outcome turn out when `CCOP(=S)(OCC)Oc1nc(Cl)n(C(C)C)n1` was run?
Answer: The outcome was “inactive”.

Question: `CCNP(=S)(OC)O/C(C)=C/C(=O)OC(C)C` (stereo not given) was tested. Which outcome did it give?
Answer: The outcome was “inactive”.

Question: For `CN=C=S`, which AC50 is on record?
Answer: Its AC50 is 11.7 µM (active).

Question: `CN/C(=N\[N+](=O)[O-])NCc1cnc(Cl)s1` was tested. Which outcome did it give?
Answer: Its outcome is “inactive”.

Question: For `CCN(CC)c1nc(C)cc(OP(=S)(OC)OC)n1`, which AC50 is on record?
Answer: The AC50 was 14.1 µM (active).

Question: Which outcome does the source give for `CCC(C)n1c(=O)[nH]c(C)c(Br)c1=O` (stereo not given) here?
Answer: The outcome was “inactive”.

Question: For `CS(=O)(=O)c1cc(C(F)(F)F)ccc1C(=O)c1cnoc1C1CC1`, which outcome is on record?
Answer: Its outcome is “inactive”.

Question: Which outcome does the source give for `CC(C)(C)C(=O)C(Oc1ccc(Cl)cc1)n1cncn1` (stereo not given) here?
Answer: The outcome was “inactive”.

Question: How did the outcome turn out when `CC(C)N1C(=O)c2ccccc2NS1(=O)=O` was run?
Answer: The outcome was “inactive”.

Question: How did the outcome turn out when `CCOP(=O)(OCC)Oc1nc(Cl)c(Cl)cc1Cl` was run?
Answer: Its outcome is “inactive”.

Question: `CCCN(CC)CC1COC2(CCC(C(C)(C)C)CC2)O1` (stereo not given) was tested. Which AC50 did it give?
Answer: The AC50 was 12.1 µM (active).

Question: `CNC(=O)Oc1cccc2ccccc12` was tested. Which outcome did it give?
Answer: Its outcome is “inactive”.

Question: For `O=c1n(Cl)c(=O)n(Cl)c(=O)n1Cl`, which outcome is on record?
Answer: The outcome was “inactive”.

Question: `CC1(C)CON(Cc2ccccc2Cl)C1=O` was tested. Which outcome did it give?
Answer: The outcome was “inactive”.

Question: For `CCN(CC)C(=O)C(C)Oc1cccc2ccccc12` (stereo not given), which outcome is on record?
Answer: Its outcome is “inactive”.

Question: How did the AC50 turn out when `O=C1C2CC=CCC2C(=O)N1SC(Cl)(Cl)Cl` (stereo not given) was run?
Answer: Its AC50 is 25.3 µM (active).

Question: Which outcome does the source give for `COC(=O)c1c(C(F)F)nc(C(F)(F)F)c(C2=NCCS2)c1CC(C)C` here?
Answer: The outcome was “inactive”.

Question: For `CSC(=O)c1c(C(F)F)nc(C(F)(F)F)c(C(=O)SC)c1CC(C)C`, which AC50 is on record?
Answer: The AC50 was 12.7 µM (active).

Question: With `COP(=O)(OC)O/C(C)=C/C(=O)N(C)C` as the compound, how does the outcome read?
Answer: Its outcome is “inactive”.
